# According to the supplement of paper PMC12350171:
# Where a name gives a salt, the structure may show the parent alone. Values without a mark were called inactive.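 How the source made its calls: active = AUC significantly below DMSO controls by Student t-fit with adjusted P under 0.01; inactive = not significantly reduced.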
# Test system: Haemophilus parainfluenzae
# Test: growth AUC normalised to DMSO control (fraction of control); higher = less growth inhibition, active = hit call of the paper
# Conditions: 20 µM
# Procedure, shortened: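 Pathogens passaged twice anaerobically were inoculated at a starting OD578 of 0.01 into pre-reduced mGAM plates with drug at 20 μM and 1% DMSO, sealed with breathable membranes. Haemophilus parainfluenzae medium was supplemented with hemin and NAD. OD578 was read hourly for 24 h, with three biological replicates. Growth-curve AUC was computed by the trapezoidal rule up to the exponential-to-stationary transition and normalised to DMSO controls on the same plate.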
row,SMILES,growth AUC normalised to DMSO control
1,COc1cc(C)nc(-n2nc(C)cc2OC)n1 [Epirizole],0.999
2,COc1ccc(C(=O)NCc2cccnc2)cc1C(=O)NCc1cccnc1 [Picotamide monohydrate],0.997
3,N=C(N)c1ccc(OCCCCCOc2ccc(C(=N)N)cc2)cc1 [Pentamidine isethionate],0.946
4,Clc1ccc(CCC(Cn2ccnc2)Sc2c(Cl)cccc2Cl)cc1 (centres undefined) [Butoconazole nitrate],0.97
5,C[C@H](N)[C@H](O)c1cccc(O)c1 [Metaraminol bitartrate],0.968
6,OCCOCCN1CCN(C(c2ccccc2)c2ccc(Cl)cc2)CC1 (centres undefined) [Hydroxyzine dihydrochloride],0.978
7,O=c1n(CCCN2CCN(c3cccc(Cl)c3)CC2)nc2ccccn12 [Trazodone hydrochloride],0.98
8,O=C(CCCN1CCC(O)(c2ccc(Br)cc2)CC1)c1ccc(F)cc1 [Bromperidol],1.02
9,CN1CCCN(C(c2ccccc2)c2ccc(Cl)cc2)CC1 (centres undefined) [Homochlorcyclizine dihydrochloride],0.942
10,Cc1ccc(Cl)c(Nc2ccccc2C(=O)O)c1Cl [Meclofenamic acid sodium salt monohydrate],0.94
11,COc1cc([C@@H]2c3cc4c(cc3[C@@H](O[C@@H]3O[C@@H]5CO[C@@H](C)O[C@H]5[C@H](O)[C@H]3O)[C@H]3COC(=O)[C@H]23)OCO4)cc(OC)c1O [Etoposide],1.03
12,NC[C@@H]1O[C@H](O[C@H]2[C@@H](O)[C@H](O[C@@H]3[C@@H](O)[C@H](N)C[C@H](N)[C@H]3O[C@H]3O[C@H](CN)[C@@H](O)[C@H](O)[C@H]3N)O[C@@H]2CO)[C@H](N)[C@@H](O)[C@@H]1O [Neomycin sulfate],0.923
13,C=CCN1CCCC1CNC(=O)c1cc2nn[nH]c2cc1OC (centres undefined) [Alizapride hydrochloride],1
14,CC(N/C(=N\C#N)Nc1ccncc1)C(C)(C)C (centres undefined) [Pinacidil monohydrate],1
15,O=S(=O)(O)CCS [Coenzyme M],1.06
16,CC[N+](C)(C)c1cccc(O)c1 [Edrophonium chloride],0.936
17,Clc1ccc(Nc2nnc(Cc3ccncc3)c3ccccc23)cc1 [Vatalanib],1.04
18,O=C(O)CNC(=O)C(CS)Cc1ccccc1 (centres undefined) [Thiorphan],0.891
19,C[C@@H](O)[C@H]1C(=O)N2C(C(=O)O)=C(S[C@@H]3CN[C@H](C(=O)N(C)C)C3)[C@H](C)[C@H]12 [Meropenem],0.283 (active)
20,CC(C)NC[C@@H](O)COc1cccc2ccccc12 [(R) Propranolol hydrochloride],0.99

row,SMILES,growth AUC normalised to DMSO control
1,CCCNC(=O)NS(=O)(=O)c1ccc(Cl)cc1 [Chlorpropamide],0.995
2,Nc1ccn([C@@H]2O[C@H](CO)[C@@H](O)C2(F)F)c(=O)n1 [Gemcitabine],1.1
3,CCN1CCC[C@H]1CNC(=O)c1c(OC)ccc(Br)c1OC [Remoxipride hydrochloride],1.04
4,Cn1c(=O)c2c(ncn2CC(=O)O)n(C)c1=O [Acefylline],0.969
5,C#C[C@]1(O)CC[C@H]2[C@@H]3CCC4=Cc5oncc5C[C@]4(C)[C@H]3CC[C@@]21C [Danazol],0.908
6,CCC1NC(=O)c2cc(S(N)(=O)=O)c(Cl)cc2N1 (centres undefined) [Quinethazone],1.16
7,NC(=O)c1cccnc1 [Nicotinamide],1.04
8,CCc1cccc(CC)c1NC(=O)CN(CC(=O)O)CC(=O)O [Etifenin],1.01
9,N#Cc1ccc(C(c2ccc(C#N)cc2)n2cncn2)cc1 [Letrozole],1.01
10,CC(C)CC(=O)N[C@H](C(=O)N[C@H](C(=O)N[C@@H](CC(C)C)[C@@H](O)CC(=O)N[C@@H](C)C(=O)N[C@@H](CC(C)C)[C@@H](O)CC(=O)O)C(C)C)C(C)C [Pepstatin A],1.07
11,CN(C)CC/C=C1/c2ccccc2Sc2ccc(Cl)cc21 [Chlorprothixene hydrochloride],0.887
12,CN(C)C(=O)C(CCN1CCC(O)(c2ccc(Cl)cc2)CC1)(c1ccccc1)c1ccccc1 [Loperamide hydrochloride],1
13,O=C(NC(Cc1cc(=O)[nH]c2ccccc12)C(=O)O)c1ccc(Cl)cc1 (centres undefined) [Rebamipide],1.01
14,CCN1CCCC(OC(=O)C(c2ccccc2)c2ccccc2)C1 (centres undefined) [Piperidolate hydrochloride],1.05
15,CC(C)(Sc1cc(C(C)(C)C)c(O)c(C(C)(C)C)c1)Sc1cc(C(C)(C)C)c(O)c(C(C)(C)C)c1 [Probucol],1.01
16,CNC(=C[N+](=O)[O-])NCCSCc1ccc(CN(C)C)o1 [Ranitidine hydrochloride],0.992
17,CO[C@@]1(NC(=O)CSCC#N)C(=O)N2C(C(=O)O)=C(CSc3nnnn3C)CS[C@@H]21 [Cefmetazole sodium salt],0.0246 (active)
18,COc1ccc2c3c1O[C@H]1C[C@@H](O)C=C[C@@]31CCN(C)C2 [Galanthamine hydrobromide],0.988
19,COC(=O)Nc1nc2cc(C(=O)c3ccc(F)cc3)ccc2[nH]1 [Flubendazol],1.02
